Bioassay records as filed in PubChem BioAssay.
An excerpt weighted towards active compounds, which were near 0.28% of everything screened.
mcGAS lum = inhibitors of mouse cGAS; Q8C6L5; recombinant cGAS, Kinase-Glo ATP depletion luminescence; inhibition, % at 12.5 µM; hit rate 0.15% among 160,000;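 further: 0% = negative control wells and 100% = reference inhibitor with no enzyme activity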
NPYLR7 ag = mosquito NPYLR7 agonism. HEK293T NPYLR7/Galpha15, GCaMP6s calcium fluorescence. activation, % at 10 µM. hit rate 0.15% among 270,000; in the data active means activation above about 40%;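 further: 0% = vehicle and 100% = reference agonist at the receptor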
hcGAS inh = human cGAS inhibition | Q8N884 | recombinant h-cGAS, ATP depletion, Kinase-Glo luminescence | inhibition, % at 12.5 µM | hit rate 0.081% among 290,000;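 further: 0% = vehicle reaction and 100% = reaction without DNA for no activity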
Target sequence (Q8N884 whole entry, looked up): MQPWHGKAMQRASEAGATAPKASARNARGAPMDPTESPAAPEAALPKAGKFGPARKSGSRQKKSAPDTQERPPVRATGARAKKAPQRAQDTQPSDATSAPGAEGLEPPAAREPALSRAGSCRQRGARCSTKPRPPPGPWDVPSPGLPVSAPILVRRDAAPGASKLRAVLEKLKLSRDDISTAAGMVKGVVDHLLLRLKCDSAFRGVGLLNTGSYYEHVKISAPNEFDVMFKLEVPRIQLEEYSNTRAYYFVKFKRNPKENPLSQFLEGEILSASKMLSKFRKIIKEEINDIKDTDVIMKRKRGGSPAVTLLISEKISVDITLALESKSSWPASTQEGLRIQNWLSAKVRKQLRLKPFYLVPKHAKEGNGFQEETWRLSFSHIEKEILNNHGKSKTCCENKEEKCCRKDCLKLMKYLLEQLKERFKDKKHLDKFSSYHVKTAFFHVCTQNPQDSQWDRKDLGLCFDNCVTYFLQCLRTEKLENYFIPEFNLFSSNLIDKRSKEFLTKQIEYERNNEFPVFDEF
* hit, by the source's call; . = no result shown; ! = not active in a repeat. Unless noted, no stated cut-off is given here; in the data, active means inhibition above about 40%; inactive means the rest.

SMILES	mcGAS lum	NPYLR7 ag	hcGAS inh
COCCN(C)C[C@H]1C[C@@H](CO)CN(C(=O)c2snnc2C)C1	-6	.	-8
CC(C)(C)N(CC(=O)N1CCc2sccc2C1c1ccccc1)C(=O)c1cccs1 (centres undefined)	0	-9	-4
C[n+]1c2cc(N)ccc2cc2ccc(N)cc21	.	120*	68*
O=C(OCc1cc2c(cc1Br)OCO2)c1cnccn1	-2	-1	69*
O=C(Cc1ccc2c(c1)CCC2)N1CCN(c2ccc(O)cc2)CC1	-6	2	-13
NC(=NCCC[C@H](N)C(=O)O)NO	58*	0	-3
N#CC(C#N)=C1C=C2C=C(N3CCCCCC3)CCC2CC1 (centres undefined)	-4	673*	-6
N#CC1C(=N)Oc2cc(O)ccc2C1c1ccncc1 (centres undefined)	-1	85*	-8
CN(Cc1cc(-c2ccccc2)on1)C(=O)C1CC2(CCNCC2)CN1 (centres undefined)	-13	6	-9
CCc1nc(SCc2ncc(C(C)(C)C)o2)n[nH]1	.	0	-9
Cc1cc(C)cc(CCC(=O)N2[C@@H]3CC[C@H]2CC(O)C3)c1 (some centres undefined)	.	5	-4
CC(C)=CCC/C(C)=C/C(=O)NC(c1ccc(S(C)(=O)=O)cc1)c1cccc(N(C)C)c1 (centres undefined)	-4	-1	-7
COc1ccc(Cn2cnc3cnc(-c4cc(OC)c(OC)c(OC)c4)cc32)cc1OC	-9	9	-5
C=CCC1=CC(=Cc2c(N)n3nc(Cc4cccs4)sc3nc2=O)C=C(OC)C1=O	.	95*	2
CC(=O)NN1C(=O)/C(=C\c2ccc(O)cc2)SC1=S	-8	81*	-8
CCN1CCc2c(sc(NC(=O)COc3ccccc3)c2-c2nc3ccccc3s2)C1	-1	53*	2
CCn1cc(C(CC(=O)NCc2ccc3c(c2)OCO3)c2cc(OC)cc(OC)c2)c2ccccc21 (centres undefined)	1	3	3
CC(=O)Nc1ccc(/C=C2/SC(=S)N(CC(=O)O)C2=O)cc1	-5	0	13
CCOC(=O)c1ccc2c(c1)nc(SCc1ccc(OC)c(C(F)(F)F)c1)n2Cc1ccco1	-5	-3	-8
NC(=NCCCCCCN=C(N)N=C(N)Nc1ccc(Cl)cc1)N=C(N)Nc1ccc(Cl)cc1	-4	70*!	-4
COc1ccc(F)c(-c2nc(CN(C)Cc3cccc4ncccc34)c(C)o2)c1	-2	-10	0
CCc1nn(C(C)C(=O)NC)c(=O)c2cc3occc3n12 (centres undefined)	-4	7	-5
CCCCCCc1ccc(C(=O)N(CCOC)CC(=O)N(Cc2ccccc2)Cc2sccc2C)cc1	-4	14	-2
COC(=O)C1=C(C)NC(C)=C(C(=O)OC)C1c1cc(Cl)ccc1OC(F)F	-3	1	-2
Cc1onc(-c2ccccc2Cl)c1C(=O)Nc1ccc(Br)cc1F	-7	13	-4
SMILES	mcGAS lum	NPYLR7 ag	hcGAS inh
COC(=O)C1=C(C)NC(C)=C(C(=O)OCC(C)C)C1c1ccccc1[N+](=O)[O-] (centres undefined)	58*	-6	5
COc1cc(/C=C(/C#N)c2nc3cc(Cl)ccc3s2)ccc1O	.	102*	-16
CCOc1cccc(/C=C(/C#N)c2nc(C)cs2)c1OC(F)F	.	8	-16
c1cnc(-c2cc(NC3CCNCC3)nc3[nH]ccc23)nc1	-3	30	46*
COc1ccc(C2=NN(C(=O)CN3CCOCC3)C(c3nc4ccccc4[nH]3)C2)cc1 (centres undefined)	1	52*	8
COc1ccc(CN2CCN(Cc3cccn3-c3ncccn3)CC2CCO)c(C)c1C (centres undefined)	-9	49*	-6
O=C(c1ccc([N+](=O)[O-])cc1)N1CCCc2ccccc21	.	4	-6
CCCCN=C(N)N=C(N)N	.	-13	-7
CCOC(=O)C1=C(C)NC(C)=C(C(=O)OCC)C1c1cc(Cl)ccc1OC(F)F	-3	50*	-6
O=C(Nc1nnc(SCC2CC2)s1)C1CCCC1	-4	-5	-4
CCn1c(O)c(C=Nc2c(C)nn(C)c2C)c(=O)n(CC)c1=S	-7	-2	-6
OC[C@H]1OC([S-])[C@H](O)[C@@H](O)[C@@H]1O.[Au+] (some centres undefined)	57*	-8	68*
Cc1noc(C)c1CN(C)C(C)C(=O)N1CCc2ccccc21 (centres undefined)	.	6	-2
O=c1ccn(Cc2nc3c(s2)CCCc2ccccc2-3)c(=O)[nH]1	.	7	-8
CC(C)Oc1nc(-c2ccco2)n(-c2ccc(N)cc2)n1	.	-1	-5
CN1CCC(=C2c3ccccc3C=Cc3ccccc32)CC1	-4	-5	-1
Cc1ccc(F)cc1CC(=O)NC1C=CS(=O)(=O)C1 (centres undefined)	3	8	-1
O=C1CNC(=S)N1c1ccc2c(c1)nc1n2CCCCC1	.	.	-10
COc1cccc(CN(Cc2ccc(F)cc2)CC(O)COc2ccccc2)c1 (centres undefined)	76*	39	-4
CCOC(=O)c1c(-c2ccc(C)cc2)csc1N=Cc1nc(-c2ccccc2)oc1O	-7	3	-7
CCCCCn1c(=O)c2c(nc3n2CCN3c2cc(C)cc(C)c2)n(C)c1=O	.	140*	-2
CSC(=S)N/N=C(/c1ccccc1)c1ccccn1	6	-1	64*
CN(C)c1ccc(NC(=O)C2CCCC2)cc1CN(CC1CCCO1)C(=O)c1ccc(F)cc1 (centres undefined)	1	-2	13
CCCCN(C)C(=O)CC1C(=O)NCCN1Cc1cccc2ccccc12 (centres undefined)	.	9	-3
CC(C)NCC(O)c1ccc(O)c(O)c1 (centres undefined)	-4	15	-1
SMILES	mcGAS lum	NPYLR7 ag	hcGAS inh
CCCc1nnc2c(=O)n(-c3ccc(F)cc3)ccn12	-8	9	-6
Cc1cnccc1CN(C)C(=O)CCc1nnc(CCc2c[nH]c3ccccc23)o1	-4	1	-2
N#Cc1c(SCc2ccccc2C(F)(F)F)sc2c(=O)[nH]c(=O)[nH]c12	7	-3	8
COc1cc(C=C(C#N)S(=O)(=O)c2cc(Cl)ccc2Cl)cc(OC)c1	.	2	2
O=c1c(O)cc([C@H]2Oc3cc(O)cc(O)c3C[C@H]2O)cc2c([C@H]3Oc4cc(O)cc(O)c4C[C@H]3O)cc(O)c(O)c12	.	-8	27
O=[N+]([O-])c1ccc(-n2nc3ccc4nonc4c3n2)cc1	-6	81*	-4
O=C(NC(c1ccncc1)c1ccc(F)cc1)c1cn(Cc2ccc(Cl)cc2)nn1 (centres undefined)	.	20	-3
CCOCCCN1COc2ccc3c(c2C1)O/C(=C\c1cccc(OC)c1OC)C3=O	-6	22	-3
CN(Cc1ccccc1)C(=O)C[C@@H]1O[C@H](CNC(=O)Nc2ccccc2)[C@@H](O)[C@H]1O	-7	-4	-7
O=C(O)C1Nc2cc(Cl)cc(Cl)c2C2C=CCC12 (centres undefined)	62*	1	7
Cc1nnc(CNC(=O)CCOc2cc(Cl)cc(Cl)c2)n1C	-15	0	-8
Cc1noc(C)c1CC(=O)Nc1cccc(CN2CCCCC2)c1	.	3	-15
O=C(C1CCN(c2ccccc2)C1=O)N1CCN(c2nc3ccccc3s2)CC1 (centres undefined)	-7	-2	-7
COc1ccccc1-c1cc(C(=O)NCCCN2CCOCC2)n2nc(-c3ccccc3)cc2n1	-8	.	-5
